Screening results (PubChem BioAssay)
Rab9 prom act – activates the Rab9 promoter. Huh7 Rab9 promoter-luciferase reporter, luminescence, 24 h. actives 2.8% (n = 320,000). Potency, µM (top dose mostly 9.22 µM), most hits filed as activators; also: nearly all actives have a fitted effect of over 60% in size
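Luminescence from Amplite-detected luciferase (10 minutes, ambient) reports Rab9 promoter activation. Before that, stable Rab9-luciferase Huh7 cells (1500/well, reduced-serum OP-MEM I plus 10% FBS) were exposed to compound for 24 hours at 37C.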
p53 reactivation – re-activators of mutant p53; H1299 p53-A138V BP100-luciferase reporter, luminescence, 24 h; Potency, µM (highest dose often 92.2 µM), hits mostly activators; actives 0.063% (n = 320,000); AID 504706; also: nearly all actives have a fitted effect of over 45% in size
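H1299 (p53-null), stable ts p53-A138V + BP100-Luc; 1000 cells/well, Opti-MEM/10% FBS; cpd 4 pt, 1:5; 24 h, 37 deg C, 5% CO2; detection reagent 10 min RT; luminescence.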
SMN2 splice enh – enhancers of SMN2 splice variant expression | HEK293 SMN2-luciferase splicing reporter, luminescence, 30-36 h | Potency, µM (top dose mostly 46.1 µM), usual class: activators | actives 2.8% (n = 210,000); also: nearly all actives have a fitted effect of over 55% in size
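HEK293 cells carry an SMN2 […]–luciferase reporter in which exon 7 inclusion puts luciferase in frame. Cells were plated 10-12 h before compound addition, then incubated 30-36 h at 37C. ONE-Glo luminescence was read; sodium butyrate at 4.5 mM final served as control.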
FLuc modulator – firefly luciferase modulation, counter-screen for miR-21 project; P08659; purified FLuc, Km substrates, luminescence inhibition; Potency, µM (highest dose often 57.5 µM), actives largely listed as inhibitors; actives 6.9% (n = 360,000); AID 588342; also: nearly all actives have a fitted effect of over 55% in size
Target sequence (P08659 whole entry, looked up): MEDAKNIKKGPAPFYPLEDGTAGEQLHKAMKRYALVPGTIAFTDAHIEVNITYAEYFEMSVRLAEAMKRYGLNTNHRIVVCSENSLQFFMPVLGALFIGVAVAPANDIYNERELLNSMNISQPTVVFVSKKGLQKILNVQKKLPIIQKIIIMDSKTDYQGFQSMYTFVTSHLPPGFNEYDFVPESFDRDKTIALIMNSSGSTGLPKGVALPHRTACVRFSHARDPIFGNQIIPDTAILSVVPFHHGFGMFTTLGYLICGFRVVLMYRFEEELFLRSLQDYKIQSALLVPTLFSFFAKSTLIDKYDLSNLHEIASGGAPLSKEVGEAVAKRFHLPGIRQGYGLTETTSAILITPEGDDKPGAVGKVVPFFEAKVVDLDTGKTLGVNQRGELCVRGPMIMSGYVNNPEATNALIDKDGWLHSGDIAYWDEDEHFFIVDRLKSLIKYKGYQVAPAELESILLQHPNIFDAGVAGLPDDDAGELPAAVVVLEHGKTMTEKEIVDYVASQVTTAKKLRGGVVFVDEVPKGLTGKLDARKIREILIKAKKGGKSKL
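Purified P. pyralis luciferase, 10 nM final, with Km-level 10 uM D-luciferin and 10 uM ATP in 50 mM Tris acetate pH 7.5, 10 mM Mg acetate, 0.01% Tween-20, 0.05% BSA; 6-point qHTS titration about 60 µM downward; luminescence read.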
ELG1 genotox – induces genotoxicity in HEK293T cells with luciferase-tagged ELG1. HEK293T ELG1-luciferase reporter, luminescence, 16 h. Potency, µM (top dose mostly 46 µM), most hits filed as activators. actives 1.3% (n = 330,000). AID 504466; also: nearly all actives have a fitted effect of over 60% in size
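Genotoxicity was scored as increased ELG1-luciferase reporter signal, measured by ONE-Glo luminescence (30 min, room temperature). Compound or vehicle exposure of the HEK293T reporter cells lasted 16 hr at 37°C.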
NPC1 prom act – NPC1 promoter activation. Huh7 NPC1 promoter luciferase reporter, 24 h. Potency, µM (series often up to 9.22 µM), usual class: activators. actives 2.4% (n = 320,000); also: nearly all actives have a fitted effect of over 60% in size
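NPC1 promoter–luciferase Huh7 cells; 24 h compound; luminescence.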
A number is an active result; . = inactive; ? = inconclusive; / = no result given; [ ] = dose if it differs, or a comment. Compounds with a hit are over-represented: about 7.3% of the library has one in this group of screens. Calls follow the shape of the dose curve; as a rule, active = well fitted curve in the direction sought with a large enough effect; inconclusive = small, poorly fitted or top-dose-only effect, or another doubt; inactive = no such curve, though single readings can be large; an effect the other way counts as inactive or inconclusive.

SMILES | Rab9 prom act | p53 reactivation | SMN2 splice enh | FLuc modulator | ELG1 genotox | NPC1 prom act
COc1ccccc1CCc1nnc(CCC(=O)N(C)Cc2ccncc2C)o1 | . | . | / | . | . | .
CCOC(=O)c1cc(-c2ccccc2)n(CCCC(=O)Nc2cc(C)ccc2OC)c1C | / | / | / | . | / | /
N/C(=N\OC(=O)CSc1ccccc1)c1ccccn1 | . | . | / | 13µM | ? | .
O=C(COc1ccc2ccccc2c1)Nc1nccs1 | 0.355µM | . | / | 0.601µM | ? | 0.501µM
Cc1sc2ncnc(N/N=C/c3ccc(O)cc3)c2c1C | . | . | . | 19µM | . | .
CCOc1ccc(-c2noc(CCC(=O)NC)n2)cc1OCC | . | . | / | . | . | .
Cc1ccc(C(=O)Nc2ccc3c(c2)OCO3)o1 | .[1.84 µM] | ? | 11.2µM | 10.7µM | 14.6µM | 2.82µM
CC1CCN(c2nnc(N)s2)CC1 | 1.26µM | ? | 2.51µM | 4.26µM | ? | 2.24µM
Cc1occc1C(=O)O/N=C(\N)c1ccccc1 | 0.45µM | . | / | 1.9µM | ? | 0.45µM
N#Cc1cc(-c2ccccc2)nc(N2CCNCC2)n1 | . | . | / | . | . | .
Cc1ccc2sc(NNC(=O)c3cc(=O)c4ccccc4o3)nc2c1C | . | . | / | 9.5µM | ? | .
O=C(O)Cc1sc(Nc2ccccc2Cl)nc1-c1ccccc1 | / | / | . | 3.4µM | / | /
CCn1nc(C)cc1C(=O)Sc1ccc(C)cc1 | . | . | / | 16.9µM | . | .
O=C(N/N=C/c1ccc(O)c(O)c1O)/C(=C/c1ccc([N+](=O)[O-])cc1)NC(=O)c1ccccc1 | . | . | . | 11µM | . | .
c1ccc2[nH]c(-c3ccnc4ccccc34)nc2c1 | 3.5µM | ? | ? | 24µM | ? | ?
COc1ccc(N2CCN(Cc3cccn3-c3nnc(N4CCN(C5CCCCC5)CC4)s3)CC2)cc1 | / | / | / | . | / | /
CN(C)c1nc(-c2ccc([N+](=O)[O-])cc2)cs1 | ? | ? | . | 12µM | 12µM | .
CCN1/C(=N\N)c2cccc3cccc1c23 | . | . | . | ? | . | .
NC(=O)COc1ccc2cc(-c3ccccc3)c(=O)oc2c1 | . | ? | / | ? | ? | .
CCn1c(=NC(=O)c2cccc(N3C(=O)CCC3=O)c2)sc2c(C)ccc(OC)c21 | . | . | / | ? | . | .
CC1(C)NC(=O)N(CC(=O)OCC(=O)NC(=O)c2ccccc2)C1=O | . | . | / | . | . | .
c1ccc(-c2noc(C34CC5CC(CC(C5)C3)C4)n2)cc1 | . | . | . | ? | ? | .
Cc1cc(SCC(=O)OC(C)C(=O)N(C)c2ccccc2)nc2ccccc12 (stereo unspecified) | . | . | / | . | . | .
Cc1nn(-c2ccccn2)c2nc(-c3cccs3)cc(C(=O)NCc3ccco3)c12 | . | . | / | 6.75µM | . | .
Cc1ccc(NC(=O)C(C)OC(=O)/C=C/c2ccccc2)cc1S(=O)(=O)N1CCOCC1 (stereo unspecified) | . | . | / | ? | . | .
SMILES | Rab9 prom act | p53 reactivation | SMN2 splice enh | FLuc modulator | ELG1 genotox | NPC1 prom act
Nc1nc(N)nc(-c2ccc(Cl)cc2)n1 | ? | . | . | 15µM | ? | ?
Cc1ccc(C(=O)NNC(=O)c2csc(N3CCOCC3)n2)s1 | . | . | / | . | . | .
CC(=O)Nc1ccc(-c2nnc(SCc3ccc(C)cc3)n2C)cc1 | . | . | . | . | . | .
COCCNC(=O)C1(CC(C)C)C=CCN1C(C)=O (stereo unspecified) | / | / | . | / | / | /
CN(C)c1ccc(-c2nnc(-c3ccccc3F)o2)cc1 | 0.45µM | / | / | 1.2µM | ? | 0.35µM
Cc1oc(-c2ccc(-c3ccccc3)cc2)nc1CN(CCO)C(C)C | ? | . | / | 10.7µM | ? | ?
COc1ccc([C@H]2Cc3cc(O)cc(O)c3C(=O)O2)cc1O | / | . | / | / | 5.2µM | /
CC(C)n1cnc2cc(NCc3ccccc3O)ccc21 | ? | . | / | 21µM | . | .
O=C1c2ccccc2-c2ccc(N(Cc3ccc(Br)cc3)Cc3ccc(Br)cc3)cc21 | / | / | .[9.22 µM] | / | / | /
Cc1oc2ncn(C)c(=O)c2c1C(=O)N1CCN(c2cccc(C(F)(F)F)c2)CC1 | / | / | / | . | / | /
